# Experimental data taken from PubChem BioAssay (NCATS).
# Results filed as inconclusive are left out. Unmarked numbers belong to inactive results. The source made the active and inactive calls. The call rests on the fitted dose curve; in most records, active means well fitted inhibition curve with a large enough effect; inconclusive means small, poorly fitted or top-dose-only effect; inactive means flat fitted curve, though single readings scatter.
# Target: Glutathione peroxidase 1 (Homo sapiens) (UniProt P07203)
# Sequence (P07203 whole entry, looked up): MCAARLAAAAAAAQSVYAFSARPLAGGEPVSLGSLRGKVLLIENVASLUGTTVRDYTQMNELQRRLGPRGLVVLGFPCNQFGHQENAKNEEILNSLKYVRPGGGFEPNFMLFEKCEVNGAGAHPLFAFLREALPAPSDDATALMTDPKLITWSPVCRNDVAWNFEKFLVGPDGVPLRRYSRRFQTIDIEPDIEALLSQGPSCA
# Test: Primary qHTS Assay for Inhibitors of Recombinant Selenoprotein Glutathione Peroxidase 1 (GPX1) (AID 1845191); further: nearly all actives have a fitted effect of over 65% in size
# Conditions: recombinant GPX1, GR-coupled NADPH fluorescence, 15 min; series mostly up to 48.8 µM; activity, negative = inhibition: at the top concentration
# Procedure, shortened: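 GR-coupled assay: compounds preincubated 30 min at room temperature with GPX1, then reaction started with CHP; final 10 nM GPX1, 1 mM GSH, 0.5 mM CHP, 0.5 mM NADPH, 100 nM GR, 0.01% BSA, pH 7.5 Tris buffer. NADPH fluorescence (340/450 nm) read at 0 and 15 min.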
# On the % scale 0 is the no-effect control and ±100 the full control effect.
SMILES,"activity, negative = inhibition",outcome,Potency
C=CC(=O)N1CCC[C@@H](n2nc(-c3cccc(C(=O)Nc4ccc(C(C)C)c(C)c4)c3)c3c(N)ncnc32)C1,-4.98%,–,–
COC(=O)c1sccc1S(=O)(=O)Nc1ccc(Nc2ccccc2)cc1OC,–,inactive,–
Cc1[nH]c2ccccc2c1CCNCc1ccc(/C=C/C(=O)NO)cc1,–,–,inactive
C/C=C/[C@@H]1C=C[C@@H]2C[C@H](C)CC[C@H]2[C@]1(C)/C(O)=C1/C(=O)[C@@H](CO)N(C)C1=O,-15.3% [at 27.7 µM],–,–
CC1(C(=O)Nc2ccc(F)nc2)CCCN1c1nc(Nc2cc(C3CC3)[nH]n2)c2cccn2n1 (stereo not drawn),-3.48%,–,–
C[C@H]1CC[C@@]2(OC1)O[C@H]1CC3C4CC[C@H]5C[C@@H](O)CC[C@]5(C)C4=CC(=O)[C@]3(C)[C@H]1[C@@H]2C (stereo partly drawn),-16.3% [at 27.7 µM],–,–
Cc1c(F)ccc(C(=O)Nc2cc([N+](=O)[O-])ccc2N2CCN(C)CC2)c1Cl,–,inactive,–
CCCCc1ccc(NS(=O)(=O)c2ccc(F)cc2)cc1,-28.1%,–,–
COc1cc(C(C)C)c(Oc2cnc(N)nc2N)cc1I,–,inactive,–
O=C1Nc2ccccc2-c2nc3ccccc3c(=O)n2-c2c(O)cccc21,-9.21% [at 27.7 µM],–,–
CC(C)C[C@@H](C(=O)N[C@@H](Cc1ccc(OCc2ccccc2)cc1)C(=O)NC(C)(C)C)N(C)Cc1ccc(C(C)(C)C)cc1,-10.2%,–,–
C=C1CCC2[C@](C)(CCC[C@@]2(C)C=O)[C@H]1CC/C(C)=C/CO (stereo partly drawn),–,inactive,–
Cc1[nH]c2ccc(F)cc2c1-c1nc2c3cccnc3c3ncccc3c2[nH]1,–,inactive [at 98.3 µM],–
CCn1c(=O)c(-c2ccc(-c3cncs3)cc2Cl)cc2cnc(Nc3ccc(N4CCN(C)CC4)cc3)nc21,-2.38%,–,–
C=CCCN1CCC2(CC1)CN(C(=O)c1c(F)cccc1F)c1ccc(Cl)cc12,–,inactive,–
CC1(C)CC[C@]2(C(=O)O)CC[C@]3(C)C(=CCC4[C@@]5(C)C[C@@H](O)[C@H](O)C(CO)(CO)C5CC[C@]43C)C2[C@@H]1O (stereo partly drawn),-14.9% [at 27.7 µM],–,–
C=C1C(=O)O[C@@H]2C[C@H](C)[C@@H]3CC(=O)[C@H](O)[C@@]3(C)C[C@H]12,-14.5%,–,–
O=C1NC(=O)C(c2cnc3ccccn23)=C1c1cn2c3c(cc(F)cc13)CN(C(=O)N1CCCCC1)CC2,-9.53%,–,–
CCOc1ccc(-n2c(C(C)N(Cc3cccnc3)C(=O)Cc3ccc(F)c(C(F)(F)F)c3)nc3ncccc3c2=O)cc1 (stereo not drawn),–,inactive,–

SMILES,"activity, negative = inhibition",outcome,Potency
CCOc1ccc(-n2c([C@@H](C)N(Cc3cccnc3)C(=O)Cc3ccc(OC(F)(F)F)cc3)nc3ncccc3c2=O)cc1,-23.5%,–,–
COc1cc(CCO)ccc1O[C@@H]1O[C@H](CO)[C@@H](O)[C@H](O)[C@H]1O,-11.5% [at 27.7 µM],–,–
CN(C)CCN(Cc1ccccc1)C(=O)c1cc(-c2ccc(F)cc2)n2nc(C(C)(C)C)cc2n1,–,inactive,–
C/C1=C/CCC2=CC(OC2=O)C(C)(C)/C=C/C1=O (stereo not drawn),-8.08%,–,–
O=C(NCCN1CCN(c2cccc3ccc(O)cc23)CC1)c1ccc(F)cc1,-22.5%,–,–
CC(=O)OC1C(O)CC2(C)C(CCC3(C)C2CC=C2C4C5(CCC(CO[C@@H]6O[C@H](CO)[C@@H](O)[C@H](O)[C@H]6O)(OC5=O)C4(C)O)C(O)CC23C)C1(C)C (stereo partly drawn),–,inactive [at 15.3 µM],–
C#CCNCc1cc2cc(OCc3ccccc3)ccc2[nH]1,–,inactive,–
O=c1nc(-c2ccccn2)sc2ccccc12,–,inactive,–
C=C1C(=O)OC2CC(C)C(CCC(C)O)=CCC12 (stereo not drawn),–,inactive,–
C=C1CC2OC(=O)C(=C)C2C(O)/C=C(\C)CCC1O (stereo not drawn),-10.3%,–,–
COc1ccc(CNCc2cccc3ccccc23)cc1,–,inactive,–
COc1ccccc1C(=O)Nc1cc2c(cc1N1CCCC1)n(C)c(=O)n2C,–,inactive,–
CCO[C@H]1CN(C2CCC(O)(c3ccc4c(c3)OCO4)CC2)C[C@@H]1NC(=O)CNC(=O)c1cccc(C(F)(F)F)c1 (stereo partly drawn),2.31%,–,–
COc1cc2c(cc1OCCCN1CCCC1)N=C(N)C21CCC1,–,–,inactive
Cc1cc(C)c(S(=O)(=O)n2cc(C)cc2C)c(C)c1,–,inactive,–
CNC(=O)c1ccc2c(c1)CCO[C@H]2CCN1CCN(c2ccc(OC)cc2)CC1,–,inactive,–
CCCC(CCC)C(=O)NCc1ccc2c(cnn2-c2ccccc2OC)c1,–,inactive,–
Cc1cc2c(N3CCCC3)nc(N3CCCC3)nc2n1C,-12.1%,–,–
C[C@H]1CO[C@@H]2Cn3cc(C(=O)NCc4ccc(F)cc4F)c(=O)c(O)c3C(=O)N12,-2.74%,–,–
